Hit rate of the full screen: of about 5,500 compounds, about 2,000 (36%) were called active. About 18% were inconclusive and are not listed. No stated cut-off is given here; in the data, active means normalized growth mostly below about 0.91 (no sharp cut-off); inconclusive means no clear call, values can overlap the other calls; inactive means mostly above about 0.92. The list shows a part of the results.
Test: chemical genetic growth profiling, strain panel (AID 1159580);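 further: tested at 20 µM; growth read once vehicle control cultures reached saturation at 30 °C; 1 = growth at the plate median or of vehicle wells; lower values mean less growth of the strain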
Conditions: growth OD

Measured: normalized growth

COC1=CC(C)[C@@H]2C[C@H]3OC(=O)C[C@H]4C(C)=C(OC)C(=O)C([C@@]34C)[C@@]2(C)C1=O (some centres undefined)
inactive: S. cerevisiae deletion strains, locus YKL009W, strain mrt4, hits give low values 1.01 | S. cerevisiae deletion strains, locus YKL068W, hits give low values 1 | S. cerevisiae deletion strains, locus YKL085W, strain MDH1 (second series), hits give low values 1 | S. cerevisiae deletion strains, locus YKL085W, strain MDH1, hits give low values 1 | S. cerevisiae deletion strains, locus YKL160W, strain elf1, hits give low values 1 | S. cerevisiae deletion strains, locus YKL190W, strain CNB1, hits give low values 1.01 | S. cerevisiae deletion strains, locus YKR001C, strain vps1, hits give low values 0.986 | S. cerevisiae deletion strains, locus YKR026C, strain gcn3, hits give low values 0.96 | S. cerevisiae deletion strains, locus YKR091W, strain srl3, hits give low values 0.967 | S. cerevisiae deletion strains, locus YLL001W, strain dnm1, hits give low values 0.969 | S. cerevisiae deletion strains, locus YLL026W, hits give low values 0.985 | S. cerevisiae deletion strains, locus YLL041C, strain sdh2, hits give low values 0.983 | S. cerevisiae deletion strains, locus YLR027C, strain aat2, hits give low values 0.992 | S. cerevisiae deletion strains, locus YLR039C, strain RIC1, hits give low values 1.06 | S. cerevisiae deletion strains, locus YLR058C, strain SHM2, hits give low values 1.02 | S. cerevisiae deletion strains, locus YLR102C, strain apc9, hits give low values 1.02 | S. cerevisiae deletion strains, locus YLR113W, strain HOG1, hits give low values 1.03 | S. cerevisiae deletion strains, locus YLR221C, strain rsa3, hits give low values 1.01 | S. cerevisiae deletion strains, locus YLR258W, strain gsy2, hits give low values 0.968 | S. cerevisiae deletion strains, locus YLR262C, strain YPT6 (second series), hits give low values 0.991 | S. cerevisiae deletion strains, locus YLR262C, strain YPT6, hits give low values 1.16 | S. cerevisiae deletion strains, locus YLR268W, strain sec22, hits give low values 1.04 | S. cerevisiae deletion strains, locus YLR320W, strain mms22, hits give low values 0.975 | S. cerevisiae deletion strains, locus YLR330W, strain CHS5, hits give low values 1.01 | S. cerevisiae deletion strains, locus YLR342W, strain FKS1 (second series), hits give low values 1.01 | S. cerevisiae deletion strains, locus YLR342W, strain FKS1, hits give low values 0.976 | S. cerevisiae deletion strains, locus YLR357W, strain rsc2, hits give low values 0.942 | S. cerevisiae deletion strains, locus YLR370C, strain arc18, hits give low values 0.978 | S. cerevisiae deletion strains, locus YLR371W, strain rom2, hits give low values 1.02 | S. cerevisiae deletion strains, locus YLR384C, strain iki3, hits give low values 0.967 | S. cerevisiae deletion strains, locus YLR418C, strain cdc73, hits give low values 1 | S. cerevisiae deletion strains, locus YML016C, strain PPZ1, hits give low values 1.01 | S. cerevisiae deletion strains, locus YML032C, strain rad52, hits give low values 1.01 | S. cerevisiae deletion strains, locus YML120C, strain ndi1, hits give low values 0.99 | S. cerevisiae deletion strains, locus YML124C, strain tub3, hits give low values 1.01 | S. cerevisiae deletion strains, locus YMR058W, strain fet3, hits give low values 0.976 | S. cerevisiae deletion strains, locus YMR078C, strain ctf18, hits give low values 1.03 | S. cerevisiae deletion strains, locus YMR125W, strain sto1, hits give low values 0.975 | S. cerevisiae deletion strains, locus YMR129W, hits give low values 0.987 | S. cerevisiae deletion strains, locus YMR205C, strain PFK2, hits give low values 0.946 | S. cerevisiae deletion strains, locus YMR223W, strain ubp8, hits give low values 1.01 | S. cerevisiae deletion strains, locus YMR231W, strain pep5, hits give low values 0.973 | S. cerevisiae deletion strains, locus YMR263W, strain SAP30, hits give low values 1.02 | S. cerevisiae deletion strains, locus YMR307W, strain GAS1, hits give low values 1.17 | S. cerevisiae deletion strains, locus YNL067W, strain RPL9B, hits give low values 1.03 | S. cerevisiae deletion strains, locus YNL071W, strain lat1, hits give low values 0.987 | S. cerevisiae deletion strains, locus YNL153C, strain GIM3, hits give low values 1.02 | S. cerevisiae deletion strains, locus YNL183C, strain NPR1, hits give low values 0.988 | S. cerevisiae deletion strains, locus YNL209W, strain ssb2, hits give low values 1 | S. cerevisiae deletion strains, locus YNL233W, strain BNI4, hits give low values 1.03 | S. cerevisiae deletion strains, locus YNL248C, strain rpa49, hits give low values 1.01 | S. cerevisiae deletion strains, locus YNL250W, strain rad50, hits give low values 1.03 | S. cerevisiae deletion strains, locus YNL271C, strain bni1, hits give low values 1.01 | S. cerevisiae deletion strains, locus YNL298W, strain CLA4, hits give low values 1.02 | S. cerevisiae deletion strains, locus YNL307C, strain MCK1, hits give low values 1.01 | S. cerevisiae deletion strains, locus YNL322C, strain KRE1 (second series), hits give low values 0.988 | S. cerevisiae deletion strains, locus YNL322C, strain KRE1, hits give low values 1 | S. cerevisiae deletion strains, locus YNR049C, strain mso1, hits give low values 0.973 | S. cerevisiae deletion strains, locus YNR052C, strain pop2, hits give low values 1.01 | S. cerevisiae deletion strains, locus YOL006C, strain TOP1, hits give low values 1.08 | S. cerevisiae deletion strains, locus YOL012C, strain htz1 2.07 | S. cerevisiae deletion strains, locus YOL147C, strain pex11, hits give low values 1 | S. cerevisiae deletion strains, locus YOR001W, strain rrp6, hits give low values 0.993 | S. cerevisiae deletion strains, locus YOR061W, strain CKA2, hits give low values 1.01 | S. cerevisiae deletion strains, locus YOR069W, strain VPS5, hits give low values 1.01 | S. cerevisiae deletion strains, locus YOR070C, strain gyp1, hits give low values 0.987 | S. cerevisiae deletion strains, locus YOR080W, strain dia2, hits give low values 0.977 | S. cerevisiae deletion strains, locus YOR083W, strain WHI5, hits give low values 1.01 | S. cerevisiae deletion strains, locus YOR106W, strain vam3, hits give low values 0.992 | S. cerevisiae deletion strains, locus YOR136W, strain idh2, hits give low values 1.01 | S. cerevisiae deletion strains, locus YOR144C, strain elg1, hits give low values 1.01 | S. cerevisiae deletion strains, locus YOR184W, strain ser1, hits give low values 1.02 | S. cerevisiae deletion strains, locus YOR231W, strain MKK1, hits give low values 1.04 | S. cerevisiae deletion strains, locus YOR265W, strain rbl2, hits give low values 0.982 | S. cerevisiae deletion strains, locus YOR270C, strain vph1, hits give low values 0.975 | S. cerevisiae deletion strains, locus YOR290C, strain snf2, hits give low values 0.903 | S. cerevisiae deletion strains, locus YOR316C, strain cot1, hits give low values 1.01 | S. cerevisiae deletion strains, locus YPL051W, strain arl3, hits give low values 1 | S. cerevisiae deletion strains, locus YPL078C, strain atp4, hits give low values 0.996 | S. cerevisiae deletion strains, locus YPL106C, strain sse1, hits give low values 0.978 | S. cerevisiae deletion strains, locus YPL240C, strain hsp82, hits give low values 0.987 | S. cerevisiae deletion strains, locus YPL241C, strain CIN2, hits give low values 1.01 | S. cerevisiae deletion strains, locus YPL256C, strain CLN2, hits give low values 1.01 | S. cerevisiae deletion strains, locus YPR119W, strain clb2, hits give low values 1.01 | S. cerevisiae deletion strains, locus YPR141C, strain kar3, hits give low values 1.01 | S. cerevisiae deletion strains, locus YPR163C, strain tif3, hits give low values 1.01 | S. cerevisiae deletion strains, locus YPR167C, strain met16, hits give low values 1 | S. cerevisiae deletion strains, strain wtn01, hits give low values 1.01 | S. cerevisiae strains, strain wild type, hits give low values 1.01

From PubChem BioAssay AID1159580 (chemical genetic matrix, 2015)
